According to PubChem BioAssay (NCATS):
Inconclusive results are not listed. A call without a number means that no potency is given here. Calls of active or inactive are those of the source. Unless noted, calls follow the shape of the dose curve; as a rule, active = well fitted cell-killing curve with a large enough effect; inconclusive = small, poorly fitted or top-dose-only effect; inactive = flat fitted curve, though single readings scatter.

Assays:
[1] = Cell Viability - LYMP2-002 (AID 977); also: potency is read from the fitted curve at half-maximal effect
Summary of the method: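 Luminescent ATP readout (CellTiter-Glo, 30 min room temperature) after 24 h compound exposure at 37 C of a human lymphoblastoid line, 2500 cells/well. AC50 values derived by standard Hill fitting of qHTS concentration-response data.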

[2] = Cell Viability - LYMP2-006 (AID 978); also: nearly all actives have a fitted effect of over 60% in size; also: potency is read from the fitted curve at half-maximal effect
Summary of the method: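 Concentration-dependent loss of intracellular ATP in a human lymphoblastoid line after 24 hr treatment at 37 C was measured by CellTiter-Glo luminescence, with AC50 values obtained from standard Hill-equation modelling.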

[3] = Cell Viability - LYMP2-007 (AID 979);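 also: cells exposed to compound for 24 h before reading; nearly all actives have a fitted effect of over 60% in size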; also: potency is read from the fitted curve at half-maximal effect
Summary of the method: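 Human lymphoblastoid LYMP2-007 cells (2500/well) preincubated 5 h at 37 C, then treated 24 h at 37 C in complete medium. Viability by CellTiter-Glo ATP luminescence after 30 min at room temperature; AC50 from Hill fits.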

[4] = Cell Viability - LYMP2-008 (AID 980); also: nearly all actives have a fitted effect of over 60% in size; also: potency is read from the fitted curve at half-maximal effect
Summary of the method: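 LYMP2-008 lymphoblastoid cells (2500/well) plated 5 h, then treated 24 h at 37 C in complete medium. Viability read as intracellular ATP by CellTiter-Glo luminescence after 30 min at room temperature; AC50 from Hill fits.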

[5] = Cell Viability - LYMP2-010 (AID 981); also: nearly all actives have a fitted effect of over 55% in size; also: potency is read from the fitted curve at half-maximal effect
Summary of the method: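 Human lymphoblastoid LYMP2-010 cells (2500/well) treated 24 h at 37 C in complete medium; viability read as intracellular ATP by CellTiter-Glo luminescence. AC50 from Hill fits of concentration-response data; tetraoctylammonium bromide positive control.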

[6] = Cell Viability - LYMP2-012 (AID 982);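 also: cellular ATP by luciferase luminescence where a drop means cytotoxicity; cells exposed to compound for one day before reading; nearly all actives have a fitted effect of over 55% in size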; also: potency is read from the fitted curve at half-maximal effect
[7] = Cell Viability - LYMP2-014 (AID 983); also: nearly all actives have a fitted effect of over 50% in size; also: potency is read from the fitted curve at half-maximal effect
Summary of the method: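 LYMP2-014 human lymphoblastoid cells, 2500/well, treated 24 h at 37 C in complete medium; viability by CellTiter-Glo ATP luminescence after 30 min at room temperature. AC50 from Hill fits of qHTS concentration-response; tetraoctylammonium bromide positive control.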

[8] = Cell Viability - LYMP2-016 (AID 984); also: nearly all actives have a fitted effect of over 55% in size; also: potency is read from the fitted curve at half-maximal effect
Summary of the method: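 Acute toxicity in a Coriell human lymphoblastoid line is scored as loss of intracellular ATP over 24 h of treatment in complete medium. CellTiter-Glo signal is fitted across concentrations with the Hill equation to give AC50.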

[9] = Cell Viability - LYMP2-018 (AID 985);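 also: compound exposure lasted 24 hr at 37 °C; nearly all actives have a fitted effect of over 50% in size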; also: potency is read from the fitted curve at half-maximal effect
Summary of the method: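 Human lymphoblastoid LYMP2-018 cells, 2500/well, settled 5 hr at 37 C then exposed to compound 24 hr at 37 C; intracellular ATP measured by CellTiter-Glo luminescence. AC50 from Hill-equation concentration-response fits.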

[10] = Cell Viability - LYMP2-020 (AID 986); also: nearly all actives have a fitted effect of over 55% in size; also: potency is read from the fitted curve at half-maximal effect
Summary of the method: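 Human lymphoblastoid LYMP2-020 cells (2500/well) preincubated 5 h at 37 C, then treated 24 h at 37 C. Viability measured as intracellular ATP by CellTiter-Glo luminescence after 30 min at room temperature; AC50 from Hill fits.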

[11] = Cell Viability - LYMP2-022 (AID 987); also: nearly all actives have a fitted effect of over 55% in size; also: potency is read from the fitted curve at half-maximal effect
Summary of the method: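 LYMP2-022 lymphoblastoid cells (2500/well, complete medium) were treated with compounds for 24 hours at 37 C; intracellular ATP was then read by CellTiter-Glo luminescence after 30 min at room temperature. AC50 values were derived from Hill-equation fits.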

[12] = Cell Viability - LYMP2-024 (AID 988); also: nearly all actives have a fitted effect of over 60% in size; also: potency is read from the fitted curve at half-maximal effect
Summary of the method: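 Human lymphoblastoid LYMP2-024 cells (2500/well) rested 5 hr, then treated with compound for 24 hr at 37 C in complete medium. Viability was measured as intracellular ATP by CellTiter-Glo luminescence. AC50 values came from Hill-equation fits.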

[13] = Cell Viability - LYMP2-026 (AID 989); also: nearly all actives have a fitted effect of over 50% in size
Summary of the method: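 Human lymphoblastoid LYMP2-026 cells, 2500/well, exposed to compound 24 h at 37 C in complete medium. Viability as intracellular ATP by CellTiter-Glo luminescence; AC50 from Hill fits of qHTS concentration-response.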

[14] = Cell Viability - LYMP1-002 - Assay at 24 hr (AID 993)
Summary of the method: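 Human lymphoblastoid LYMP1-002 cells (2500/well) treated 24 h at 37 °C; viability as intracellular ATP by CellTiter-Glo luminescence. Tetraoctylammonium bromide as positive control; AC50 from Hill-equation fits of qHTS concentration-response.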

[15] = Cell Viability - LYMP1-002 - Assay at 40 hr (AID 994); also: nearly all actives have a fitted effect of over 60% in size
Summary of the method: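 LYMP1-002 human lymphoblastoid cells (2500/well, complete medium) were treated with compounds for 40 hr at 37 C. Intracellular ATP was measured by CellTiter-Glo luminescence, and AC50 values came from Hill-equation fits of concentration-response data; tetraoctylammonium bromide was the positive control.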

[16] = qHTS Assay for Identification of Small Molecule Inducers of Hypoxia Response (AID 2120; active = well fitted curve in the direction sought with a large enough effect in the signal ratio, with a control signal flat, not every such curve was filed as active; the % refers to the signal ratio)
Summary of the method: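 HRE-bla ME-180 cells in Opti-MEM with 0.5% dialyzed FBS, pre-plated 4-5 h, then compound titration for 17 h at 37 degrees Celsius. CCF4 loaded 2.5 h at room temperature; 460/530 nm ratio gave %Activity and AC50 for induction.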

[17] = Cell Viability - LYMP2-025 (AID 976); also: series mostly up to about 92 µM
Summary of the method: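 Human lymphoblastoid LYMP2-025 cells, 2500/well, exposed 24 h at 37 C in complete medium in 1536-well qHTS. Viability as cellular ATP by CellTiter-Glo luminescence; AC50 from Hill fits of concentration-response data.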

Compound	Potency [1]	Potency [2]	Potency [3]	Potency [4]	Potency [5]	Potency [6]	Potency [7]	Potency [8]	Potency [9]	Potency [10]	Potency [11]	Potency [12]	outcome [13]	Potency [14]	Potency [15]	outcome [16]	Potency [17]
N#Cc1ccccc1	inactive	inactive	inactive	inactive	inactive	inactive	inactive	inactive	inactive	inactive	inactive	inactive	inactive	inactive	inactive	inactive	–
Cc1ccc2c(c1[N+](=O)[O-])C(=O)c1ccccc1C2=O	inactive	inactive	inactive	inactive	inactive	–	inactive	inactive	inactive	inactive	inactive	–	inactive	inactive	inactive	inactive	–
O=C(O)c1cccc([N+](=O)[O-])c1	–	inactive	inactive	inactive	inactive	–	inactive	inactive	inactive	inactive	inactive	inactive	inactive	inactive	inactive	inactive	inactive
Clc1ccc(Cl)c(Cl)c1Cl	inactive	inactive	inactive	inactive	inactive	–	inactive	inactive	inactive	inactive	inactive	inactive	inactive	inactive	inactive	inactive	inactive
C=C(C)C(=O)OC	inactive	inactive	inactive	inactive	inactive	–	inactive	inactive	–	inactive	inactive	inactive	inactive	inactive	inactive	inactive	inactive
O=C1OC(=O)c2c(Cl)c(Cl)c(Cl)c(Cl)c21	–	inactive	inactive	inactive	inactive	inactive	inactive	inactive	–	inactive	inactive	inactive	inactive	inactive	inactive	inactive	inactive
CC(C)(C)OC=O	inactive	inactive	inactive	inactive	–	–	–	inactive	–	–	–	–	–	inactive	inactive	inactive	inactive
CC(C)(C)OCC1CO1 (centres undefined)	inactive	inactive	inactive	inactive	inactive	inactive	inactive	inactive	inactive	inactive	inactive	inactive	inactive	inactive	inactive	inactive	–
NC=O	inactive	inactive	inactive	inactive	inactive	–	inactive	inactive	inactive	inactive	inactive	inactive	–	inactive	inactive	inactive	–
Cc1ccccc1C(=O)O	inactive	inactive	inactive	inactive	inactive	inactive	inactive	inactive	inactive	inactive	inactive	inactive	inactive	inactive	inactive	inactive	–
CSc1ccc(C=O)cc1	–	inactive	inactive	inactive	inactive	–	inactive	inactive	inactive	inactive	inactive	inactive	inactive	inactive	inactive	inactive	–
O=[N+]([O-])c1ccc(NCCO)c(OCCO)c1	inactive	inactive	inactive	inactive	inactive	–	inactive	inactive	inactive	inactive	inactive	inactive	inactive	inactive	inactive	inactive	inactive
COCCOC(=O)c1ccccc1C(=O)OCCOC	inactive	inactive	inactive	inactive	inactive	inactive	inactive	inactive	inactive	inactive	inactive	inactive	inactive	inactive	inactive	inactive	–
O=C(O)CNC(=O)c1ccc([N+](=O)[O-])cc1	inactive	inactive	inactive	inactive	inactive	inactive	inactive	inactive	inactive	inactive	inactive	inactive	inactive	inactive	inactive	inactive	–
NS(=O)(=O)O	–	inactive	inactive	inactive	inactive	inactive	inactive	inactive	inactive	inactive	inactive	inactive	inactive	inactive	inactive	inactive	inactive
c1ccc2n[nH]nc2c1	–	inactive	inactive	inactive	inactive	inactive	inactive	inactive	inactive	inactive	inactive	inactive	inactive	inactive	inactive	inactive	inactive
CCC1CO1 (centres undefined)	inactive	inactive	inactive	inactive	inactive	–	inactive	inactive	inactive	inactive	inactive	inactive	inactive	inactive	inactive	inactive	inactive
CCCCC/C=C/C=C/C=O	50.1 µM (active)	50.1 µM (active)	39.8 µM (active)	39.8 µM (active)	39.8 µM (active)	50.1 µM (active)	50.1 µM (active)	50.1 µM (active)	79.4 µM (active)	39.8 µM (active)	50.1 µM (active)	50.1 µM (active)	–	inactive	inactive	inactive	–
CCCCC(CC)CO (centres undefined)	–	inactive	inactive	inactive	inactive	inactive	inactive	inactive	inactive	inactive	inactive	inactive	–	–	inactive	inactive	–
Cc1ccc(C)c([N+](=O)[O-])c1	inactive	inactive	inactive	inactive	inactive	–	inactive	inactive	–	inactive	inactive	inactive	inactive	–	inactive	inactive	inactive

Compound	Potency [1]	Potency [2]	Potency [3]	Potency [4]	Potency [5]	Potency [6]	Potency [7]	Potency [8]	Potency [9]	Potency [10]	Potency [11]	Potency [12]	outcome [13]	Potency [14]	Potency [15]	outcome [16]	Potency [17]
O=Cc1cccc(Br)c1	inactive	inactive	inactive	inactive	inactive	–	inactive	inactive	inactive	inactive	inactive	inactive	inactive	–	inactive	inactive	inactive
O=C1OC(=O)c2c(Br)c(Br)c(Br)c(Br)c21	–	inactive	inactive	inactive	inactive	inactive	inactive	inactive	–	inactive	inactive	inactive	inactive	inactive	inactive	inactive	inactive
CC(C)C(C)C	inactive	inactive	inactive	inactive	inactive	inactive	inactive	inactive	–	inactive	inactive	inactive	inactive	inactive	inactive	inactive	inactive
Cc1ccc(C)c(O)c1	inactive	inactive	inactive	inactive	inactive	–	inactive	inactive	inactive	inactive	inactive	inactive	inactive	inactive	inactive	inactive	inactive
O=C(O)c1ccc(CO)o1	inactive	inactive	inactive	inactive	–	–	inactive	inactive	inactive	inactive	inactive	–	inactive	inactive	inactive	inactive	inactive
C=CCCCCCCC=C	inactive	inactive	inactive	inactive	inactive	inactive	inactive	inactive	–	inactive	inactive	inactive	inactive	–	inactive	inactive	inactive
Cc1cccc(Br)c1	inactive	inactive	inactive	inactive	inactive	–	inactive	inactive	inactive	inactive	inactive	inactive	inactive	inactive	inactive	inactive	inactive
CC(C)C=O	inactive	inactive	inactive	inactive	inactive	inactive	inactive	inactive	inactive	inactive	inactive	inactive	inactive	inactive	inactive	inactive	–
CCC(=O)/C=C/C1C(C)=CCCC1(C)C (centres undefined)	–	inactive	–	inactive	50.1 µM (active)	–	inactive	inactive	inactive	inactive	–	–	inactive	inactive	inactive	inactive	inactive
O=C(O)c1ccc(C(=O)O)cc1	–	inactive	inactive	inactive	inactive	inactive	inactive	inactive	inactive	inactive	inactive	inactive	inactive	–	inactive	inactive	inactive
Cc1ccc(C)o1	inactive	inactive	inactive	inactive	inactive	–	inactive	inactive	inactive	inactive	inactive	inactive	inactive	inactive	inactive	inactive	inactive
CCCCC(CC)CNCC(CC)CCCC (centres undefined)	inactive	inactive	inactive	inactive	inactive	inactive	inactive	inactive	–	inactive	inactive	inactive	inactive	inactive	inactive	inactive	inactive
S=C([S-])NCCNC(=S)[S-].[Zn+2]	inactive	inactive	inactive	inactive	inactive	–	inactive	inactive	inactive	inactive	inactive	inactive	inactive	inactive	inactive	inactive	inactive
C[C@@H]1O[C@@H](O[C@@H]2[C@@H](O)[C@H](OCCc3ccc(O)c(O)c3)O[C@H](CO[C@@H]3O[C@H](CO)[C@@H](O)[C@H](O)[C@H]3O)[C@H]2OC(=O)/C=C/c2ccc(O)c(O)c2)[C@H](O)[C@H](O)[C@H]1O	inactive	inactive	inactive	inactive	–	inactive	inactive	inactive	inactive	inactive	inactive	inactive	inactive	inactive	inactive	inactive	inactive
Nc1ccccc1S(=O)(=O)O	inactive	inactive	inactive	inactive	inactive	–	inactive	inactive	inactive	inactive	inactive	inactive	–	inactive	inactive	inactive	–
Nc1cccc(N)c1	inactive	inactive	inactive	inactive	inactive	–	inactive	inactive	inactive	inactive	inactive	inactive	–	inactive	inactive	inactive	–
CC(O)CC(C)O (centres undefined)	inactive	inactive	inactive	inactive	inactive	inactive	inactive	inactive	–	inactive	inactive	inactive	inactive	–	inactive	inactive	inactive
N#CC1(O)CCCCC1	inactive	inactive	inactive	inactive	inactive	–	inactive	inactive	inactive	inactive	inactive	inactive	–	–	inactive	inactive	–
CCC(C)=O	–	inactive	inactive	inactive	inactive	inactive	inactive	inactive	inactive	inactive	inactive	inactive	inactive	inactive	inactive	inactive	inactive
